Nrf2 ARE act – qHTS of Nrf2 Activators. AREc32 ARE-luciferase reporter (MCF7-derived line), luminescence, 24 h. Potency, µM (series often up to 46.1 µM), hits mostly activators. 410,000 compounds, 0.31% hits. AID 624171, 2012; also: nearly all actives have a fitted effect of over 65% in size
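Cells of the AREc32 ARE-luciferase line are plated in OPTI-MEM containing 5% FBS and left overnight at 37 deg C. Compounds are pinned in, incubation continues 24 hr, and firefly luciferase signal is then measured.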
A549 viability – Nrf2 qHTS screen for inhibitors: counterscreen for cytotoxicity; A549 ARE-Fluc cells, CellTiter-Fluor viability, 18-24 h; Potency, µM (doses to about 46 µM), hits mostly inhibitors; 390,000 compounds, 0.16% hits
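Cytotoxicity counterscreen: CellTiter-Fluor fluorescence was measured in A549 ARE_Fluc cells after 18-24 h of compound exposure in a concentration series. The subsequent BugLite luminescent read reports ARE-luciferase activity.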
miR-21 act – qHTS Assay for Modulators of miRNAs and/orActivators of miR-21. HeLa miR-21 FLuc reporter, luciferase, 48 h. Potency, µM (series often up to 38.3 µM), actives largely listed as activators. 340,000 tested, under 10 active;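 also: miR-21 action dims this reporter so a rising signal means less miR-21 action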
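Compounds were titrated across several concentrations (up to approximately 40 uM) and incubated 48 hours with HeLa miR-21-FLuc reporter cells (miR-21 target sequence downstream of FLuc, endogenous miR-21). Readout was firefly luciferase luminescence after lytic detection reagent.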
Nrf2 inh – Nrf2 qHTS screen for inhibitors; A549 ARE-Fluc reporter, luciferase luminescence, 18-24 h; Potency, µM (doses to about 46 µM), hits mostly inhibitors; 360,000 compounds, 2.1% hits; also: nearly all actives have a fitted effect of over 60% in size
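A549 ARE_Fluc cells (5000/well, 5% FBS OPTI-MEM) pre-incubated 2 h, then treated with compounds 18-24 h at 37C/5% CO2 in concentration-response. CellTiter-Fluor viability read first; BugLite luciferase luminescence after 15 min at room temperature gives Nrf2 activity.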
B2AR arrestin – qHTS assay of beta-arrestin-biased ligands of beta2-adrenergic receptor | beta-arrestin recruitment to beta2AR, cell-based reporter | Potency, µM (doses to about 46.1 µM), actives largely listed as activators | 330,000 compounds, 0.02% hits; also: nearly all actives have a fitted effect of over 65% in size
Target sequence (P07550 whole entry, looked up): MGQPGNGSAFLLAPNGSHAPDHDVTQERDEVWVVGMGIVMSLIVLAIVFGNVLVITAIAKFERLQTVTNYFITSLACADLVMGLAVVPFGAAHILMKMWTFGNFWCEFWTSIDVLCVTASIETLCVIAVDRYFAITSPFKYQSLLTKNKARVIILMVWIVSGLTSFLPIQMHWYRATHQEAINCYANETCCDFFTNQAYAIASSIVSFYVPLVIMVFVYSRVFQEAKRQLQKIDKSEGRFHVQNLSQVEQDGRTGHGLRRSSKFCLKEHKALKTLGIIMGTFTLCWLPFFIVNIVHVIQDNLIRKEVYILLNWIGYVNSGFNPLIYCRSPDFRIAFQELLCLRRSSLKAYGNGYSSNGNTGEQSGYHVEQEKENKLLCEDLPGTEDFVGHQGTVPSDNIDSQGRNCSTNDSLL
Of the large screens only hits and unclear results are named; the others gave an inactive call. This is a sample that favours compounds with a hit; in the whole collection about 2.2% have one here. Calls follow the shape of the dose curve; as a rule, active = well fitted curve in the direction sought with a large enough effect; inconclusive = small, poorly fitted or top-dose-only effect, or another doubt; inactive = no such curve, though single readings can be large; an effect the other way counts as inactive or inconclusive.

COCCNC(=O)N1[C@H]2CC[C@@H]1C(C(=O)OC)=C(c1ccc(-c3ccccc3)c(F)c1)C2	Nrf2 inh 18.4µM (no result: miR-21 act)
CSc1cccc(NC(=O)C2CCN(C(=O)c3cnn(-c4ccccc4)c3-n3cccc3)CC2)c1	miR-21 act inconclusive, Nrf2 inh 23.1µM (no result: B2AR arrestin)
CC(C)CNC(=O)c1c(N)n(Cc2ccc3c(c2)OCO3)c2nc3ccccc3nc12	A549 viability inconclusive, Nrf2 inh inconclusive
COc1ccc(C(=O)Nc2ccc3c(c2)N(C)C(=O)c2ccccc2S3)cc1OC	miR-21 act inconclusive (no result: Nrf2 inh, B2AR arrestin)
C=C1C(=O)O[C@H]2C[C@@H](C)[C@@H]3C=CC(=O)[C@@]3(C)C[C@H]12	A549 viability inconclusive, miR-21 act inconclusive, Nrf2 inh 20.6µM
CCOc1ccc(NCc2cccn2-c2nnc(N3CCC(C(=O)NCC(C)c4ccccc4)CC3)s2)cc1 (centres undefined)	Nrf2 inh 14.6µM (no result: B2AR arrestin)
COc1ccc(Cc2nccc3cc(OC)c(OC)cc23)cc1OC	Nrf2 inh 14.6µM
CCCCC(=O)N/N=C/c1c(O)n(CC)c(=S)[nH]c1=O	none
COCCCNC(=O)c1c(NC(=O)c2ccco2)n(Cc2ccccc2)c2nc3ccccc3nc12	Nrf2 ARE act 15.8µM
CCOc1ccc(CCNC(=O)c2cnc3sc(N4CCCC4)nn3c2=O)cc1	Nrf2 inh 11.6µM (no result: B2AR arrestin)
COc1ccc(-c2nc(NC(=O)Cn3c(=O)oc4ccccc43)sc2C)cc1	Nrf2 inh 18.4µM
Cc1ccc(NC(=O)C2CCCN(C(=O)c3cnn(-c4ccccc4)c3-n3cccc3)C2)cc1 (centres undefined)	Nrf2 inh 13µM (no result: B2AR arrestin)
C=C1C(=O)OC2CC(C)C3C=CC(=O)C3(C)C(O)C12 (centres undefined)	A549 viability 10.3µM, Nrf2 inh 5.8µM (no result: miR-21 act, B2AR arrestin)
CCCCCCC(=O)N/N=C/c1c(O)n(CCCC)c(=S)[nH]c1=O	Nrf2 inh 20.6µM
Cc1cc2c(cc(C(=O)N3CCC(C(=O)NC4CCCC4)CC3)n2Cc2c(F)cccc2Cl)o1	miR-21 act inconclusive, Nrf2 inh 16.4µM
COC(=O)C1=C(c2ccc(OC)c(OC)c2)C[C@@H]2CC[C@H]1N2C(=O)NCCOc1ccccc1	none (no result: miR-21 act)
C=C1C(=O)O[C@H]2[C@H]1[C@H](OC(=O)CC(=O)O[C@@H]1C[C@@H](C)[C@@H]3C=CC(=O)[C@@]3(C)[C@H]3OC(=O)C(=C)[C@H]13)C[C@@H](C)[C@H]1C=CC(=O)[C@]12C	Nrf2 ARE act inconclusive, miR-21 act inconclusive
COc1cc2c(ccc3c4cc(OC)c(OC)cc4c[n+](C)c23)cc1O	Nrf2 inh inconclusive (no result: miR-21 act, B2AR arrestin)
Cn1c(=O)oc2cc(S(=O)(=O)Nc3cccc([N+](=O)[O-])c3)ccc21	none
COC(=O)C1=C(c2ccc(-c3ccccc3)c(F)c2)C[C@@H]2CC[C@H]1N2C(=O)NC1Cc2ccccc2C1	Nrf2 inh inconclusive (no result: miR-21 act)
COc1cc2[nH]c(=O)n(Cc3ccc(C(=O)N4CCN(c5ccc(Cl)cc5)CC4)cc3)c(=O)c2cc1OC	miR-21 act inconclusive, Nrf2 inh inconclusive (no result: B2AR arrestin)
O=C(O)c1sccc1Oc1ccc(F)cc1[N+](=O)[O-]	Nrf2 inh 23.1µM
CC(C)CCNC(=O)c1c(N)n(Cc2ccc3c(c2)OCO3)c2nc3ccccc3nc12	A549 viability 16.4µM, Nrf2 inh 20.6µM
COCCNC(=O)c1c(NC(=O)c2ccc(Br)o2)n(Cc2ccccc2)c2nc3ccccc3nc12	none
CCOc1ccc(NCc2cccn2-c2nnc(N3CCC(C(=O)NCc4ccc(C)cc4)CC3)s2)cc1	Nrf2 inh inconclusive (no result: B2AR arrestin)
CN1CCN(c2ccc([N+](=O)[O-])c(N/N=C3\CN4CCC3CC4)c2)CC1	A549 viability 20.6µM
Cc1ccc(NCc2cccn2-c2nnc(N3CCC(C(=O)NCc4ccc(OC(C)C)cc4)CC3)s2)cc1	Nrf2 inh 25.9µM (no result: B2AR arrestin)
COc1ccc(NS(=O)(=O)c2ccc3c(c2)oc(=O)n3C)cc1Cl	Nrf2 inh 14.6µM
Cc1cccc(N(CC(=O)NCCSc2ccc(Cl)cc2)S(=O)(=O)c2ccccc2)c1C	miR-21 act inconclusive, Nrf2 inh inconclusive (no result: B2AR arrestin)
Nc1nnc(Sc2ncccc2[N+](=O)[O-])s1	Nrf2 ARE act inconclusive

Compound activity (PubChem)
